JMJD2A Tudor inh = qHTS Assay for Inhibitors of JMJD2A-Tudor Domain; Potency, µM (doses to about 114 µM), hits mostly inhibitors; hit rate 4.4% among 390,000; AlphaScreen JMJD2A-Tudor / H3K4me3 peptide binding; note: nearly all actives have a fitted effect of over 50% in size
GLS inhibitor = qHTS for Inhibitors of Glutaminase (GLS); Potency, µM (series often up to 45.5 µM), hits mostly inhibitors; hit rate 0.21% among 410,000; GLS enzymatic activity, qHTS titration; Glutaminase kidney isoform, mitochondrial (Homo sapiens), O94925
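Two-point fluorescence kinetic (t0, 30 min RT) for hKGA; glutamate detected via glutamate oxidase–HRP–Amplex Red. Substrate: 1 mM L-glutamine solution; buffer 45 mM KH2PO4, pH 8.2.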
G9a block = qHTS Assay for Inhibitors of Histone Lysine Methyltransferase G9a; AID 504332, 2011; Potency, µM (doses to about 102 µM), usual class: inhibitors; G9a H3K9 monomethylation, AlphaScreen, 2 h; hit rate 8.8% among 350,000; Histone-lysine N-methyltransferase EHMT2 (Homo sapiens), Q96KQ7; note: nearly all actives have a fitted effect of over 75% in size
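Using a bead-based AlphaScreen, monomethylated H3K9 product from 2 h room-temperature reactions (G9a 20 nM, peptide 500 nM, SAM 20 uM) was detected with 0.5 ug/mL rabbit anti-H3K9me1 antibody.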
HP1b chromo inh = HTS for Inhibitors of HP1-beta Chromodomain Interactions with Methylated Histone Tails; Chromobox protein homolog 1 (Homo sapiens), P83916; AlphaScreen HP1-beta / biotin-H3K9me3 peptide binding; Potency, µM (top dose mostly 114 µM), most hits filed as inhibitors; hit rate 0.56% among 390,000; note: nearly all actives have a fitted effect of over 70% in size
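Compound inhibition of the preformed complex between 50 nM HP1-beta and 50 nM biotinylated H3K9me3 peptide was read by AlphaScreen. Buffer was PBS pH 7.4 with 0.01% Tween-20. Incubations ran 30 min at room temperature, with 10 ug/mL donor/acceptor beads.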
BAZ2B block = qHTS Assay for Inhibitors of BAZ2B; hit rate 4.4% among 360,000; Potency, µM (highest dose often 114 µM), hits mostly inhibitors; AlphaScreen BAZ2B-H3K14Ac peptide displacement; Bromodomain adjacent to zinc finger domain protein 2B (Homo sapiens), Q9UIF8; note: nearly all actives have a fitted effect of over 60% in size
Target sequence (Q9UIF8 whole entry, looked up, the tested form may be a part): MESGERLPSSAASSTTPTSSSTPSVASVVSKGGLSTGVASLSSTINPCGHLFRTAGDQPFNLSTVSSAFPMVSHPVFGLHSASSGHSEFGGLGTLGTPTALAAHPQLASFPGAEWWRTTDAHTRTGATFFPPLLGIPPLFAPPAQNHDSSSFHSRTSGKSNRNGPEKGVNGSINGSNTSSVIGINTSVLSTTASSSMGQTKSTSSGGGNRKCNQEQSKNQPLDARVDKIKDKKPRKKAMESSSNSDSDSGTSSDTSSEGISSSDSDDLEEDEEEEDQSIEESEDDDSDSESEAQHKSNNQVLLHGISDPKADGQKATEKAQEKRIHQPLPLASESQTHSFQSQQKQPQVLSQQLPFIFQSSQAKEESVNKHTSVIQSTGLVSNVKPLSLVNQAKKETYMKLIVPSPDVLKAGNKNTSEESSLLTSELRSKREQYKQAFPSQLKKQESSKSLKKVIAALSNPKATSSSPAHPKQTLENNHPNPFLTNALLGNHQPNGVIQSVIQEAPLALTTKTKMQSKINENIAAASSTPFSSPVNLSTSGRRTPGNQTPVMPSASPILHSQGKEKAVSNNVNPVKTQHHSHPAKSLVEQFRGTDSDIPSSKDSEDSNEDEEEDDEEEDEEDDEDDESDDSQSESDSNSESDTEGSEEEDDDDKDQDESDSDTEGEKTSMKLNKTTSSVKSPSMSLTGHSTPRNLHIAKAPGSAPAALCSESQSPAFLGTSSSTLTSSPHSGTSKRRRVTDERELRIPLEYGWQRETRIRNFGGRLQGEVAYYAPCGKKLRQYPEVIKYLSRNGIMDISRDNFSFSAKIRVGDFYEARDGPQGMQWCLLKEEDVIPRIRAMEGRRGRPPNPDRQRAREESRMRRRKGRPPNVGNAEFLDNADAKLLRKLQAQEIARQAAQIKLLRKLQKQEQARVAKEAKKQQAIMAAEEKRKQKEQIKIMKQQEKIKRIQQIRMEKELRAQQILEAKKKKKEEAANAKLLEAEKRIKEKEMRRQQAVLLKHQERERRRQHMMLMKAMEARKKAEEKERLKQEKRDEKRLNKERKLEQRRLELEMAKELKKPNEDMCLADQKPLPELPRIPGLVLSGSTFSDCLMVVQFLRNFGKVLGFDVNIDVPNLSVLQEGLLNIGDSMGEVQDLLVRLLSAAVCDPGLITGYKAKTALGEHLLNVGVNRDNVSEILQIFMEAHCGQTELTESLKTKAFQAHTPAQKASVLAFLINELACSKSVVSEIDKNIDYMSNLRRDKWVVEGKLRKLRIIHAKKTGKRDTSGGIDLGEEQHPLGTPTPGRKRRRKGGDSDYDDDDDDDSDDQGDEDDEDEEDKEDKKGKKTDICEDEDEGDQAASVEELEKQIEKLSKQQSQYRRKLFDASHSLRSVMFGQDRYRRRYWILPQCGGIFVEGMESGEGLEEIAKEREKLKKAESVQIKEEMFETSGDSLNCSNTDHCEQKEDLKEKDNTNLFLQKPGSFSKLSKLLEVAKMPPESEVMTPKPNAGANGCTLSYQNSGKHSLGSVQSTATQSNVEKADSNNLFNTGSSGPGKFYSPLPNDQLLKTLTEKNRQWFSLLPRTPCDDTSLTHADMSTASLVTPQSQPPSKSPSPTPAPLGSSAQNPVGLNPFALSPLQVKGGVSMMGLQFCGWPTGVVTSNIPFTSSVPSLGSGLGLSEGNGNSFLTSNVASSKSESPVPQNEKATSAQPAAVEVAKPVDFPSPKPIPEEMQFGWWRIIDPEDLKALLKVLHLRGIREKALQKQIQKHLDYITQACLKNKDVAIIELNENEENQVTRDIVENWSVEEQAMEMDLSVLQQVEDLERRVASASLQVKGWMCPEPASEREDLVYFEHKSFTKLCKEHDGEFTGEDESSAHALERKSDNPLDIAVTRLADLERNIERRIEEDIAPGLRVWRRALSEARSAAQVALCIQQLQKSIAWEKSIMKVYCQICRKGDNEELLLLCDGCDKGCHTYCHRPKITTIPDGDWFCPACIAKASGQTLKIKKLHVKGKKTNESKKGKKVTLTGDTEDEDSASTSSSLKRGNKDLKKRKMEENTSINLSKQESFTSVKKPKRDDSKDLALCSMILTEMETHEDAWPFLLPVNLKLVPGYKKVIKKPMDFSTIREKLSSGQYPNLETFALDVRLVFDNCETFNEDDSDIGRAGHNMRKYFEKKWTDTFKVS
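AlphaScreen displacement of biotin-H3(5-23)K14Ac peptide (50 nM final) from BAZ2B (50 nM final) in PBS pH 7.4, 0.01% Tween-20; complex preformed 30 min RT, then compounds (top 110 uM) 30 min RT, beads 20 min dark.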
Hits are given with their value; . = inactive; ? = inconclusive; / = no result given; ! = not confirmed by another sample; [ ] = remark or other dose. Hits are enriched below; roughly 10% of the tested compounds scored in any of these assays. Calls come from the whole dose curve; as a rule, active = well fitted curve in the direction sought with a large enough effect; inconclusive = small, poorly fitted or top-dose-only effect, or another doubt; inactive = no such curve, though single readings can be large; an effect the other way counts as inactive or inconclusive.

SMILES	JMJD2A Tudor inh	GLS inhibitor	G9a block	HP1b chromo inh	BAZ2B block
Cc1cc(C(=O)N/N=C/c2c(C)[nH]n(-c3ccccc3)c2=O)n[nH]1	50µM	.	.	.	28µM
CC(C)c1ccc2[nH]c(O)c(N=NC(=O)c3cccc(S(=O)(=O)Nc4ccccc4Cl)c3)c2c1	.	.	.	.	.
O=C(CC1OC(=O)c2ccccc21)Nc1cc(Cl)ccc1N1CCCC1 (stereo unspecified)	.	.	56µM	.	.
N#CC1=C(N)N2C(=C(C#N)C1c1ccc(Br)cc1)Nc1ccccc12 (stereo unspecified)	.	.	10µM	.	.
COc1cc(C2/C(=C(/O)c3ccccc3)C(=O)C(=O)N2c2ccccn2)ccc1O (stereo unspecified)	?	8.9µM	.	.	.
Cc1onc(-c2ccccc2)c1C(=O)N1CCOC12CCN(c1cccc(F)n1)CC2	.	.	.	.	.
O=C(/C(=C(\[O-])c1ccccc1)[n+]1ccc2ccccc2c1)c1ccccc1	.	.	.	.	.
CCN(CC)Cc1cc(O)c(CN(CC)CC)cc1O	0.79µM	16µM	1.3µM	1.4µM	18µM
Cc1nn(CCCC(=O)O)c(C)c1[N+](=O)[O-]	.	.	.	.	.
CCOC(=O)C1=C(O)C(=O)C(C(=O)OCC)C1 (stereo unspecified)	10µM	.	/	?	/
COc1ccc(Cl)cc1NC(=O)CSc1nccn1-c1ccc(Cl)cc1	.	.	.	.	.
O=C(c1ccc([N+](=O)[O-])cc1)N1CCN(Cc2ccccc2)CC1	.	.	.	.	.
c1ccc(CCCNCC2COc3ccccc3O2)cc1 (stereo unspecified)	.	.	.	.	.
COC(=O)c1nc(N)sc1-c1ccccc1	.[11.4 µM]	.	.	.	.
C#CCOCCOCCOCCNc1nc(N2CCN(C(=O)Cn3cc(CCO)nn3)CC2)nc(N2CCN(C(=O)[C@H]([C@@H](C)O)n3cc(CCCCN)nn3)CC2)n1	.	.	79.4µM	.	.
C(=C\c1ccccc1)/C=N/Nc1nc(N2CCCCC2)nc(N2CCCCC2)n1	.	.	.[0.501 µM]	.	.
CC(=O)Oc1ccc(C(=O)[C@H]2[C@H]3C(=O)N(c4ccccc4)C(=O)[C@H]3[C@@H]3C=CC=NN32)cc1	.	.	4.47µM	.	.
CC(=O)Nc1cccc(NC(=O)C(F)(F)F)c1	.	.	/	.	.
COc1ccc(N2CCN(c3ccc(NC(=O)NN)cc3)CC2)cc1	?	?	45µM	.	.
Cc1ccc(C(=O)NC(=S)Nc2cccc3nsnc23)cc1	.	.	6.31µM	.	.
CCN1C(=NCC(C)C)N[C@@H](c2cccc(C(F)(F)F)c2)C(C(=O)OC)=C1C	17.8µM	.	.[12.7 µM]	.	?
O=C(N/N=C/C=C\c1ccccc1[N+](=O)[O-])c1cc(-c2ccccc2)nc2ccccc12	.	.	.	.	.
COc1ccc(-c2nn3c(-c4cccc(C)c4)nnc3s2)cc1OC	.	.	/	.	/
COC(=O)[C@@]1(Cc2ccc(OC)cc2)[C@H]2c3cc(C(=O)N4CCCC4)n(CCSCCO)c3C[C@H]2CN1C(=O)c1ccccc1	.	.	35µM	.	?
Cc1ccc(-c2nc(-c3cccnc3)sc2CC(=O)O)cc1	.	.	?	.	.
SMILES	JMJD2A Tudor inh	GLS inhibitor	G9a block	HP1b chromo inh	BAZ2B block
O=C(Nc1ccccc1SC(=O)c1ccccc1)c1ccccc1	/	.	/	/	/
O=[N+]([O-])c1ccc(C(O)CSC(=S)N2CCCCC2)cc1 (stereo unspecified)	.	.	.	.	.
CCn1nnc(NC(=O)CSc2ccc(Cl)cc2)n1	?	?	71µM	.	?
CCOC(=O)CSc1nnc(NC(=O)c2ccc3c(c2)OCO3)s1	.	.	.	.	.
Cc1ccc(CN2C(=O)N/C(=C\c3ccc(-c4ccc(C(=O)O)cc4C)o3)C2=O)cc1	?	?	39.8µM	.	39.8µM
Cc1ccc(S(=O)(=O)N2CCOCC2)cc1C(=O)Nc1nc(-c2ccccn2)cs1	40µM	.	/	?	/
O=c1[nH][nH]c(C(F)(F)F)c1C=Nc1cccc(Cl)c1	.	.	?	.	.
Cc1ccc(S(=O)(=O)CCC(=O)Nc2cccc(C)c2)cc1	.	.	.	.	.
O=C(O)CCc1ccc(-c2ccc(Cl)cc2)o1	?	.	4µM	.	.
COc1cc(-c2n[nH]c(=O)o2)cc(OC)c1OC	.	.	.	.	.
CC(C)c1cccc(C(C)C)c1NC(=O)CCl	.	.	.	.	.
CC(=O)N/C(=C\c1ccccc1)C(=O)NC(C)C(=O)O (stereo unspecified)	.	.	56µM	.	.
CCn1nnc2cc(C(=O)N(CCOC)CC(=O)Nc3cccc(C)c3C)ccc21	.	.	.[2.33 µM]	.	.
O=C(/C=C/c1ccco1)Nc1ccc(-c2nc3ccccc3[nH]2)cc1	.	.	40µM	.	?
CN(C1=NC(=O)C(CC(=O)Nc2ccc(Br)cc2)S1)c1ccc(O)cc1 (stereo unspecified)	.	.	.	.	.
CSc1oc(-c2ccco2)nc1S(=O)(=O)c1ccc(F)cc1	.	.	?	.	.
COCC(=O)N(Cc1cc2cc(C)ccc2[nH]c1=O)c1ccccc1	.	.	.	.	.
COC(=O)c1c(C)[nH]c(C(=O)C(C)OC(=O)C2CC(=O)N(c3ccc(C)cc3)C2)c1C (stereo unspecified)	.	.	.[0.0925 µM]	.	.
COc1ccc(S(=O)(=O)N(CC(=O)NCCSc2ccccn2)c2ccccc2)cc1	.	.	.	.	.
Cc1ccc(S(=O)(=O)NN2C(=O)c3ccccc3NC2c2ccccc2)cc1 (stereo unspecified)	.	.	.	.	.
Cc1ccccc1NC(=O)NC(N)=O	?	.	.	.	.
O=C(c1cccc(S(=O)(=O)N2CCOCC2)c1)N(Cc1nnc(-c2ccccc2Cl)o1)C1CC1	.	.	50.1µM	.	.
C=Cc1ccc(C(=O)N2CCCC(Nc3ccc4c(c3)OCCO4)C2)cc1 (stereo unspecified)	?	.	40µM	.	?
C#CCOCCOCCOCCNc1nc(N2CCN(C(=O)Cn3cc(CCCCN)nn3)CC2)nc(N2CCN(C(=O)[C@H](C)n3cc(CCCN=C(N)N)nn3)CC2)n1	/	/	28µM	/	?
Cc1[nH]n(-c2ccccc2)c(=O)c1/C=N/NC(=O)c1ccc(O)cc1O	22µM	.	?	.	25µM
CCN=c1scc(C)n1/N=C/c1cc(Br)c(O)c(Br)c1	?	.	10µM	?	45µM
CC1CCC(NC(=O)CN2C(=O)C3CCCN3c3ncc(Cl)cc32)CC1 (stereo unspecified)	/	/	?	/	.
